This note sets out measurements from ChEMBL document CHEMBL1961873, “Compounds: GSK PKIS; Assays: Nanosyn kinase panel” (2012).

Assay [1] has as its target Tyrosine-protein kinase SYK (Homo sapiens) (UniProt P43405). Conditions: at 1 µM.
Assay [2] concerns the target T1, Tyrosine-protein kinase Tec (Homo sapiens) (UniProt P42680).
T1 sequence (whole entry): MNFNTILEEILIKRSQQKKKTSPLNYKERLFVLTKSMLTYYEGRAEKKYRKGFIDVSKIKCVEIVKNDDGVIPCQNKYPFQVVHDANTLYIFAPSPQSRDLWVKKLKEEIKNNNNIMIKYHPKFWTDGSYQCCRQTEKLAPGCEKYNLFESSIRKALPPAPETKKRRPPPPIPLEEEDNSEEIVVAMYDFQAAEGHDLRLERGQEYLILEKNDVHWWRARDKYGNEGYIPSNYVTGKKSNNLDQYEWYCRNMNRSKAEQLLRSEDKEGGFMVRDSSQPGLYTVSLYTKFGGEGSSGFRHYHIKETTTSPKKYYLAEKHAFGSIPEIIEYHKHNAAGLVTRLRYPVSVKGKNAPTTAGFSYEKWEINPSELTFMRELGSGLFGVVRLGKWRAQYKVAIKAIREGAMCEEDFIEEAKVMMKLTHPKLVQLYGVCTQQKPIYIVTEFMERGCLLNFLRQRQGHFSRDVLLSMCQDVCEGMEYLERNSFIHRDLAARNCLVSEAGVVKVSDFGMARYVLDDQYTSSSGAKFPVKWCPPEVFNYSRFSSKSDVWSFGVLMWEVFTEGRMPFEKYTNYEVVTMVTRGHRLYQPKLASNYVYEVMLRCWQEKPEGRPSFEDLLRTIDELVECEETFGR
Conditions: at 0.1 µM.

Assay [3] concerns the target T1, Tyrosine-protein kinase Tec (Homo sapiens). The following applies: at 1 µM.
The target in assay [4] is Angiopoietin-1 receptor (Homo sapiens) (UniProt Q02763). The following applies: at 0.1 µM.
For assay [5] the target is unchanged. Conditions: at 1 µM.
Assay [6] concerns the target T2, Non-receptor tyrosine-protein kinase TNK1 (Homo sapiens) (UniProt Q13470).
T2 sequence (whole entry): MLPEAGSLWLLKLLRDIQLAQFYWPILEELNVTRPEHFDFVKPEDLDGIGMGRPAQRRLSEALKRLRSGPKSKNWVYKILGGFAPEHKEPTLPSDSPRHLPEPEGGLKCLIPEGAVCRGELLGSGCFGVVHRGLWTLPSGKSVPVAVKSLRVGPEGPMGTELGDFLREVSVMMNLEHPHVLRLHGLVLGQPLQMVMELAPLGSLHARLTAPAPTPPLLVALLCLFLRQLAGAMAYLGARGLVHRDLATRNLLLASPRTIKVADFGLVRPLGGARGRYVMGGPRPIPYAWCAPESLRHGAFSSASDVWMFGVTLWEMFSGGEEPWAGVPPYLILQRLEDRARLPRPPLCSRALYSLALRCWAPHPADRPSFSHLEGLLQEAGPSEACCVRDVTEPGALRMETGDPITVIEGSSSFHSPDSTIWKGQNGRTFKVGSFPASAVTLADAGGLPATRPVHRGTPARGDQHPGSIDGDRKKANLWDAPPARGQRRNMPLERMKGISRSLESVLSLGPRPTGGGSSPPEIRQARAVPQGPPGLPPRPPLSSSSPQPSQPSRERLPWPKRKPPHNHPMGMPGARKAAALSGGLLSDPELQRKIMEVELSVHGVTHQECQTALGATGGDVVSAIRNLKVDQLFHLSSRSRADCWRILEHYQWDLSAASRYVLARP
Conditions: at 0.1 µM.

In assay [7] the target is T2, Non-receptor tyrosine-protein kinase TNK1 (Homo sapiens). Conditions: at 1 µM.
Assay [8] addresses Activated CDC42 kinase 1 (Homo sapiens) (UniProt Q07912). The following applies: at 0.1 µM.
Assay [9] shares this target. The following applies: at 1 µM.
In assay [10] the target is High affinity nerve growth factor receptor (Homo sapiens) (UniProt P04629). Conditions: at 0.1 µM.
For assay [11] the target is unchanged. Conditions: at 1 µM.
Assay [12] addresses BDNF/NT-3 growth factors receptor (Homo sapiens) (UniProt Q16620). The following applies: at 0.1 µM.
The target is the same in assay [13]. Conditions: at 1 µM.
Assay [14] concerns the target NT-3 growth factor receptor (Homo sapiens) (UniProt Q16288). The following applies: at 0.1 µM.
The target is the same in assay [15]. The following applies: at 1 µM.
The target of assay [16] is T3, Tyrosine-protein kinase TXK (Homo sapiens) (UniProt P42681).
T3 sequence (whole entry): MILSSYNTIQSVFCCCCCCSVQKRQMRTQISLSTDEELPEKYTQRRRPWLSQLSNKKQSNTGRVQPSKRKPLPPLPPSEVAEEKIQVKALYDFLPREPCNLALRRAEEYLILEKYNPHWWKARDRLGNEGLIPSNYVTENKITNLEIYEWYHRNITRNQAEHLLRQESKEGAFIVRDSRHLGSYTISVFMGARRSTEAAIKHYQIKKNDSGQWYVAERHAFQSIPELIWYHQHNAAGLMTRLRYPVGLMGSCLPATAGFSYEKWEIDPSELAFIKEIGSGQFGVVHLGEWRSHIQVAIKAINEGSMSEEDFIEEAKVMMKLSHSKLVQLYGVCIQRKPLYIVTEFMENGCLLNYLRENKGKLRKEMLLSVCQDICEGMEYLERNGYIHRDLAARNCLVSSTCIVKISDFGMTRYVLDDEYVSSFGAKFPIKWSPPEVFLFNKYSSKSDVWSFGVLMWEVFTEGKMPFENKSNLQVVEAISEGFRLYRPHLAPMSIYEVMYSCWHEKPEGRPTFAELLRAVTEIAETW
The following applies: at 0.1 µM.

Assay [17] addresses T3, Tyrosine-protein kinase TXK (Homo sapiens). The following applies: at 1 µM.
In assay [18] the target is Non-receptor tyrosine-protein kinase TYK2 (Homo sapiens) (UniProt P29597). The following applies: at 0.1 µM.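 Further: each value is a mean of the inhibition readings.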
Assay [19] concerns the target T4, Dual specificity protein kinase TTK (Homo sapiens) (UniProt P33981).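 Further: reported figures are mean TTK inhibition at 1 µM.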
T4 sequence (whole entry): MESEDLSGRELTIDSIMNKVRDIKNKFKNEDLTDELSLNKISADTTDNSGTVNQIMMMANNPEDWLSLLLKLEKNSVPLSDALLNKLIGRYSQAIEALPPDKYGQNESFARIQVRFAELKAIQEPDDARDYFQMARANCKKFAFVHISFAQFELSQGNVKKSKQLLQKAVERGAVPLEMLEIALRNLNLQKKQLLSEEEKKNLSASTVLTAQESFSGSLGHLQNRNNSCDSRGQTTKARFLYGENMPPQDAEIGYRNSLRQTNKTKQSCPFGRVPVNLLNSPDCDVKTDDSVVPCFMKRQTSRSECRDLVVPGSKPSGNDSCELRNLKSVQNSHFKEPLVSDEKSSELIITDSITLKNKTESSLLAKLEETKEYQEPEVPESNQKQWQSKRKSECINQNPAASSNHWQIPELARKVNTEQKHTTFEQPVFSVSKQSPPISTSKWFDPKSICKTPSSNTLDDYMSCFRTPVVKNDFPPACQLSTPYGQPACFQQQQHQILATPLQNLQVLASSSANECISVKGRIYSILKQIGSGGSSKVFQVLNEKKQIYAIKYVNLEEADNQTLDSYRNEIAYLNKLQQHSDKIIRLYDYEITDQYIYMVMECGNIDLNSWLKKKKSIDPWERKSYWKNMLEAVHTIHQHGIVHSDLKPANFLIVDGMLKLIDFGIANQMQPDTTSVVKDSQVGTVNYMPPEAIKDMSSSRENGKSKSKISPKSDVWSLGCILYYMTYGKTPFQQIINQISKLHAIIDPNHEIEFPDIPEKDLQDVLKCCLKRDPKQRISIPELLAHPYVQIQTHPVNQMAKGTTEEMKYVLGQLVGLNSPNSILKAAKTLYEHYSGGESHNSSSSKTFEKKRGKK
The following applies: at 1 µM.

The target of assay [20] is T5, Aurora kinase A (Homo sapiens) (UniProt O14965).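 Further: each reported value is a mean percent inhibition of Aurora-A.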
T5 sequence (whole entry): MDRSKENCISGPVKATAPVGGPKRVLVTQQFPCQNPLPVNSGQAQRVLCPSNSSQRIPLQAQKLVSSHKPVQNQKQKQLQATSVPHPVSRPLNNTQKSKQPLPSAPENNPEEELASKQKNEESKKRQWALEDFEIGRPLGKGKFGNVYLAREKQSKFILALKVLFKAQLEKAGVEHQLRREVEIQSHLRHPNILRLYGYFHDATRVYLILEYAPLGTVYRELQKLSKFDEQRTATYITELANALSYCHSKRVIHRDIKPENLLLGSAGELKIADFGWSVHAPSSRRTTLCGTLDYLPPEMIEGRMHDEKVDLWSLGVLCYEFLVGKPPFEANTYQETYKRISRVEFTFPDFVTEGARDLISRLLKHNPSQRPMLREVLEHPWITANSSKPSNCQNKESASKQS
The following applies: at 0.1 µM.

Molecules are shown by their SMILES.

Sequence of Non-receptor tyrosine-protein kinase TYK2 (Homo sapiens) (P29597 whole entry): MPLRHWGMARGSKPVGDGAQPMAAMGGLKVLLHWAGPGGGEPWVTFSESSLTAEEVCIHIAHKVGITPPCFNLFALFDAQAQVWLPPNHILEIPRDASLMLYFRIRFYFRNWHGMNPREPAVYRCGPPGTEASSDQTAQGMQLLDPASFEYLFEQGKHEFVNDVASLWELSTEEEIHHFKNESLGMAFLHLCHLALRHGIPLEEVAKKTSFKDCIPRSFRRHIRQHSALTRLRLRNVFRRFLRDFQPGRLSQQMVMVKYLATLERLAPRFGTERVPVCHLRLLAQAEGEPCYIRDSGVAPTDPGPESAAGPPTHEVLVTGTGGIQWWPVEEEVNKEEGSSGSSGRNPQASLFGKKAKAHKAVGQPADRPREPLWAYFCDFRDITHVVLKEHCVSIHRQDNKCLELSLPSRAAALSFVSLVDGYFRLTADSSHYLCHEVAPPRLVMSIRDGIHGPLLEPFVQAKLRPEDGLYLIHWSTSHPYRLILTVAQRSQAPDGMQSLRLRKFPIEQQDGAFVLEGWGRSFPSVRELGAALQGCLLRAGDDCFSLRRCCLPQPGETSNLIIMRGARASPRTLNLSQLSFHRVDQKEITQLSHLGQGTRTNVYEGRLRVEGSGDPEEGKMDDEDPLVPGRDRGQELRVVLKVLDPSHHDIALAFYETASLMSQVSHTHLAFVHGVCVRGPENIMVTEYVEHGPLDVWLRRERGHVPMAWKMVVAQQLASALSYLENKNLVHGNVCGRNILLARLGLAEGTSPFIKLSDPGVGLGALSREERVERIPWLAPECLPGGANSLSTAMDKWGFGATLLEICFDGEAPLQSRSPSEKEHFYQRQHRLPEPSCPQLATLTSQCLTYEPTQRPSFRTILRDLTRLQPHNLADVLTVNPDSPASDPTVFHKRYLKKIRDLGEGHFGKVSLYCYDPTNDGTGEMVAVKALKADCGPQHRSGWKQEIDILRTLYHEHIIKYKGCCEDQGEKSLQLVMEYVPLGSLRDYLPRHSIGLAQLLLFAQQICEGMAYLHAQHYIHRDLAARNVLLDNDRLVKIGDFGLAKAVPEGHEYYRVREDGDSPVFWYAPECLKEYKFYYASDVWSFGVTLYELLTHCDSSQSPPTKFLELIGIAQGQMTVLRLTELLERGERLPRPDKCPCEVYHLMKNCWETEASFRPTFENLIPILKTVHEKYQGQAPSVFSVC
Sequence of High affinity nerve growth factor receptor (Homo sapiens) (P04629 33-796 limits assumed): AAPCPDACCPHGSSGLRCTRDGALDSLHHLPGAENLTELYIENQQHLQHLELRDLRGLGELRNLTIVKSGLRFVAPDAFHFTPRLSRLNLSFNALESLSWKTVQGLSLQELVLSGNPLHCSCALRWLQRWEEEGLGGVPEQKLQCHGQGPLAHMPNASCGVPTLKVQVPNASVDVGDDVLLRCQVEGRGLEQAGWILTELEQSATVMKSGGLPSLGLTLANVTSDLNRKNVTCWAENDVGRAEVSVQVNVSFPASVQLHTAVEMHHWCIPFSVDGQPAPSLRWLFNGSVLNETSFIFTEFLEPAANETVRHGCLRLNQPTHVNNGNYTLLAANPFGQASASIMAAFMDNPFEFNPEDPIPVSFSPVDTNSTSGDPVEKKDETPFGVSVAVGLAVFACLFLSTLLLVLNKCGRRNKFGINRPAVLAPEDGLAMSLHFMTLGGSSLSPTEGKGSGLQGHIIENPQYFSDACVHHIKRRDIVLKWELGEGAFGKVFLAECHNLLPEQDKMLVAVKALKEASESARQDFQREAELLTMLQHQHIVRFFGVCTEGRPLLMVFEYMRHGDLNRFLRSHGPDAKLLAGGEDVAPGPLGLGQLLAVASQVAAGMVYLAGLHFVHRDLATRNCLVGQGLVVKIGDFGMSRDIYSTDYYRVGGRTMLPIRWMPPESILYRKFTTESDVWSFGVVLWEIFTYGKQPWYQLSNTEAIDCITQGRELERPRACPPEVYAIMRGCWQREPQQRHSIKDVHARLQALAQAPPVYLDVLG
Sequence of NT-3 growth factor receptor (Homo sapiens) (Q16288 32-839 limits assumed): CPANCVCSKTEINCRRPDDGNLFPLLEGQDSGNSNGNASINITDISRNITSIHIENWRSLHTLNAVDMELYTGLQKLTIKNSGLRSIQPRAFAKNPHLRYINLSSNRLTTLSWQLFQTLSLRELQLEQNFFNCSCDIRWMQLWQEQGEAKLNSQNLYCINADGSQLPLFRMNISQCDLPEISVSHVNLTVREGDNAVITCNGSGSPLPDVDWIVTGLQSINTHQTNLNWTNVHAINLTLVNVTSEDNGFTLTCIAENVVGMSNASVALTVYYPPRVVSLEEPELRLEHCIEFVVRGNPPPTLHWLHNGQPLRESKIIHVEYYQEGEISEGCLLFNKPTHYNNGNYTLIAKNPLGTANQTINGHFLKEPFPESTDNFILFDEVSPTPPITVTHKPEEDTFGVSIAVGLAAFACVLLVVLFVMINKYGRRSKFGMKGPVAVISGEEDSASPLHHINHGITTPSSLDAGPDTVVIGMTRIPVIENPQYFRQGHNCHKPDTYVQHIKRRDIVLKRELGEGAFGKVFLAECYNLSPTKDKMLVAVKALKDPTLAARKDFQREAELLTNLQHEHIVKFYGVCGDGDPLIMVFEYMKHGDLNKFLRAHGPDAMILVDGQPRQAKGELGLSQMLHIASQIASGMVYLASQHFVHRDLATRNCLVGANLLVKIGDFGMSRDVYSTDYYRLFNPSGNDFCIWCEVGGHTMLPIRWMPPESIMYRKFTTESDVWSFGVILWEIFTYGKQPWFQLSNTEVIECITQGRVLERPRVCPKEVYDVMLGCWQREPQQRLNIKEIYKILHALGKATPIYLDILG
Sequence of Angiopoietin-1 receptor (Homo sapiens) (Q02763 whole entry): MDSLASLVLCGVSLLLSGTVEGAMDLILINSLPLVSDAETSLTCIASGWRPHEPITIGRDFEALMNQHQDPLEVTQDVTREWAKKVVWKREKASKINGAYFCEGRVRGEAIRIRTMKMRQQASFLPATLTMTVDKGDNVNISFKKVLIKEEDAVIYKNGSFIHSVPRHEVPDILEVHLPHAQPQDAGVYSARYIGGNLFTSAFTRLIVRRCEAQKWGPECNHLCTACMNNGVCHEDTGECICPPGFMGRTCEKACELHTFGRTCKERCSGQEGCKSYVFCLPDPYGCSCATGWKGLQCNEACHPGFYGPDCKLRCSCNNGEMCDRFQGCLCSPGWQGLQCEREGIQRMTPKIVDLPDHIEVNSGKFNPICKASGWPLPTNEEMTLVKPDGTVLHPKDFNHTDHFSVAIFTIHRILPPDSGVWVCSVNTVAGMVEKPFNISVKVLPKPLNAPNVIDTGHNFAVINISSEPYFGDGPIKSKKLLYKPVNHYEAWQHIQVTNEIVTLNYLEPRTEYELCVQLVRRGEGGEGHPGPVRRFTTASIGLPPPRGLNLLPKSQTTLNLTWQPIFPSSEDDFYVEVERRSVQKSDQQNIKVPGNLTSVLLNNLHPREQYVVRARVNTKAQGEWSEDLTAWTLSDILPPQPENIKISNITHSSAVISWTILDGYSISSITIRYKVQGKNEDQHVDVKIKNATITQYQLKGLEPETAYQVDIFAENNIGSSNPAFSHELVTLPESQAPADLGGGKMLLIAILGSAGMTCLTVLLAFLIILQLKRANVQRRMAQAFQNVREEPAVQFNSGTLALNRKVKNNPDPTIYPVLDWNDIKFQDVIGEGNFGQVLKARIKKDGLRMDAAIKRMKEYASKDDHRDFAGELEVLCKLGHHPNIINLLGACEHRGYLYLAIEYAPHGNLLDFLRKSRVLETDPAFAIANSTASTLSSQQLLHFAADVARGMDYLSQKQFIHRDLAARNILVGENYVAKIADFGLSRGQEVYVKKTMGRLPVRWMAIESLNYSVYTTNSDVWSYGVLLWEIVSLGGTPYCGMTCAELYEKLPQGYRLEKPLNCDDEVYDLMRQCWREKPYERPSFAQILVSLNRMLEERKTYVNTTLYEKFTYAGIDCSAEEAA
Sequence of Activated CDC42 kinase 1 (Homo sapiens) (Q07912 whole entry, looked up): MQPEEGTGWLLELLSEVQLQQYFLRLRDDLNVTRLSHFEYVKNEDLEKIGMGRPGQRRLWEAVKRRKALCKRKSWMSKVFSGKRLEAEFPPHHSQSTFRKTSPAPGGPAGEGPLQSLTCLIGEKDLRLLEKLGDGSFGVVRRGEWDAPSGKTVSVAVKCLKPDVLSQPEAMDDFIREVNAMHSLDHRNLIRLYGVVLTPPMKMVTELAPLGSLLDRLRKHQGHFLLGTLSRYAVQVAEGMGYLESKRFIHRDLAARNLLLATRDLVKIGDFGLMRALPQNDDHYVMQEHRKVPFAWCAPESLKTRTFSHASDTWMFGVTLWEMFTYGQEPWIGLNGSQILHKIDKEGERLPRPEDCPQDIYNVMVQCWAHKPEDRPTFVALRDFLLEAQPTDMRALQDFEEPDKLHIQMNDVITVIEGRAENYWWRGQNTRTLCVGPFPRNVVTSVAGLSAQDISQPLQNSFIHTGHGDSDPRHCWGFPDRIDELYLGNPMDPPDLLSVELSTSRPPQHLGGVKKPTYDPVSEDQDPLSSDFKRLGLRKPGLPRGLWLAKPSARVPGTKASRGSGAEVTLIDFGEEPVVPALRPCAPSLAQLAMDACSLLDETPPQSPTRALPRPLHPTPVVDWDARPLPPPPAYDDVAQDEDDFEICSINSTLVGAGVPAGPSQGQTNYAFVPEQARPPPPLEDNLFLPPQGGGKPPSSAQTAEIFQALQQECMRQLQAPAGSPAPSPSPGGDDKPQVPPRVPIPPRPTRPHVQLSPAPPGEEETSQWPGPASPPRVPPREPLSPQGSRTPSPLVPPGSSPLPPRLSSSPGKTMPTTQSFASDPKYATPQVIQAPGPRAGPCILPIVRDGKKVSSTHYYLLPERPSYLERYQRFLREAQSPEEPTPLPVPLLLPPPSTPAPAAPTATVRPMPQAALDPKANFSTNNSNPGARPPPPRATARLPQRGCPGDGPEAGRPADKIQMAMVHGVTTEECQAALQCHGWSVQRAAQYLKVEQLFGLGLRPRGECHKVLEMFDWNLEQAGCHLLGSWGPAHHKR

As a reminder, the inhibition is the relative decrease from the control value, in per cent. Turning to `Cc1cc(O)cc(C)c1/C=C/c1cncc(-c2nn[nH]n2)c1`, the inhibition in assay [1] was -1.42%; in assay [2], 15.1%; in assay [3], 65%; in [4], 4%; in assay [5] it was 4.4%; in assay [6] it was 35.1%. Besides, the inhibition in assay [7] stood at 84.2%; in assay [8], 1.68%; in assay [9], 22%; in assay [10] it was 3.09%; in assay [11], 3.5%; in assay [12], 3.7%. For the same compound, the inhibition in assay [13] is 3.06%; in [14], 3.61%; in assay [15], 8.05%; in [16], 5.73%; in assay [17] it was 45.3%; in assay [18], -2.89%. For the same compound, the results for the inhibition in [19] and in assay [20] were 11.1% and -1.67%, respectively.
For `Fc1cccc(COc2ccc(Nc3ncnc4sc(-c5cccs5)cc34)cc2Cl)c1`, the inhibition is 1.01% in assay [1]; -0.73% in assay [2]; 1.47% in assay [3]; 1.07% in assay [4]; 2.01% in [5]; 3.5% in assay [6]. Moreover, the inhibition in assay [7] is 4.12%; in assay [8] it was -0.19%; in [9] it was 1.13%; in [10] it was 1.3%; in assay [11] it was 2.88%; in assay [12], 1.85%. The inhibition in [13] was 1.29%; in assay [14], 1.21%; in [15] it was 1.03%; in [16], 2.2%; in assay [17], 0.81%; in assay [18], -0.26%. Besides, the values for the inhibition in [19] and in assay [20] were 2.5% and 1.44%, respectively.
For `CS(=O)(=O)CCNCc1ccc(-c2ccc3ncnc(Nc4ccc(OCc5cccc(F)c5)c(C(F)(F)F)c4)c3c2)o1`, the inhibition was 1.13% in assay [1]; 3.58% in [2]; 4.26% in assay [3]; 4.55% in [4]; 5.67% in assay [5]; 4.87% in [6]. The inhibition is 10.5% in [7]; 0.57% in assay [8]; 1.13% in assay [9]; 1.7% in [10]; -0.52% in [11]; 2.14% in assay [12]. Moreover, the inhibition in assay [13] is 2.72%; in [14], 2.59%; in [15], 3.16%; in assay [16] it was 3.11%; in [17] it was 3.02%; in assay [18], -4.14%. In addition, the inhibition in [19] amounted to 7.39%; in assay [20], 4.12%.
For the compound `Cc1ccc(NC(=O)c2ccnc(N3CCCC3)c2)cc1-c1ccc(C(=O)NCC2CC2)cc1`, the inhibition is -1.46% in assay [1]; 0.49% in assay [2]; 3.83% in assay [3]; 1.03% in assay [4]; 5.42% in [5]; 2.43% in [6]. In addition, the inhibition in assay [7] was -2.64%; in assay [8], 1.07%; in [9], 1.27%; in assay [10], 1.92%; in assay [11] it was 2.28%; in [12], 3.47%. In addition, the inhibition was 1.15% in [13]; 3.16% in assay [14]; 3.39% in [15]; -1.04% in [16]; 0.09% in assay [17]; -3.05% in [18]. Moreover, the results for the inhibition in assay [19] and in [20] were 16.9% and 0.15%, respectively.
